“And” between values parts separate entries of the source, which are not always exact repeats. Equal entries are not always repeated. The campaign covered roughly 5,500 compounds. About 2,000 (36%) were called active. About 18% were inconclusive and are not listed. Cut-off read from the data, not from the text of the source: active = normalized growth mostly below about 0.91 (no sharp cut-off); inconclusive = no clear call, values can overlap the other calls; inactive = mostly above about 0.92. The list shows a part of the results.
Test: chemical genetic growth profiling, strain panel (AID 1159580);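 note: tested at 20 µM; growth read once vehicle control cultures reached saturation at 30 °C; 1 = growth at the plate median or of vehicle wells; lower values mean less growth of the strain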
Conditions: S. cerevisiae deletion strains, growth OD

Measured: normalized growth

COc1cc2c(cc1OC)[C@@H]1C(=O)c3ccc(OC)c(CC=C(C)C)c3O[C@@H]1CO2
inactive: locus YAL013W, strain DEP1, hits give low values 1.03 | locus YAL021C, strain ccr4, hits give low values 1.06 | locus YAL026C, strain drs2, hits give low values 1.04 | locus YAL030W, strain snc1, hits give low values 1.02 | locus YBL061C, strain skt5, hits give low values 1.02 | locus YBR009C, strain hhf1, hits give low values 1.01 | locus YBR021W, strain FUR4, hits give low values 1.03 | locus YBR023C, strain chs3, hits give low values 1.02 | locus YBR171W, strain sec66, hits give low values 1.05 | locus YBR229C, strain ROT2, hits give low values 1.02 | locus YBR231C, strain swc5, hits give low values 1.05 | locus YBR279W, strain paf1, hits give low values 1.01 | locus YCL011C, strain gbp2, hits give low values 1.02 | locus YCL016C, strain dcc1, hits give low values 1.02 | locus YCL029C, strain bik1, hits give low values 1.02 | locus YCL061C, strain MRC1, hits give low values 0.987 | locus YCL069W, strain vba3, hits give low values 1.03 | locus YCR088W, strain abp1, hits give low values 1.02 | locus YDL005C, strain med2, hits give low values 1.02 | locus YDL035C, strain GPR1, hits give low values 1.06 | locus YDL040C, strain nat1, hits give low values 1.02 | locus YDL074C, strain BRE1, hits give low values 1.05 | locus YDL101C, strain DUN1, hits give low values 1.01 | locus YDL185W, strain tfp1, hits give low values 1.02 | locus YDL192W, strain arf1, hits give low values 1.04 | locus YDR001C, strain nth1, hits give low values 1.02 | locus YDR069C, strain doa4, hits give low values 1.03 | locus YDR101C, strain arx1, hits give low values 1.03 | locus YDR137W, strain rgp1, hits give low values 0.892 | locus YDR159W, strain sac3, hits give low values 1.02 | locus YDR162C, strain NBP2, hits give low values 1.01 | locus YDR195W, strain ref2 1.06 | locus YDR297W, strain sur2, hits give low values 1.02 | locus YDR318W, strain mcm21, hits give low values 1.01 | locus YDR334W, strain swr1, hits give low values 1.02 | locus YDR335W, strain msn5, hits give low values 1.03 | locus YDR388W, hits give low values 1.02 | locus YDR392W, strain spt3, hits give low values 0.813 | locus YDR502C, strain sam2, hits give low values 1.01 | locus YEL003W, strain gim4, hits give low values 1.03 | locus YEL037C, strain rad23, hits give low values 1.01 | locus YEL061C, strain CIN8 (second series), hits give low values 1.03 | locus YEL061C, strain CIN8, hits give low values 1.04 | locus YER015W, strain faa2, hits give low values 1.04 | locus YER016W, strain bim1, hits give low values 1.03 | locus YER110C, hits give low values 1 | locus YER111C, strain swi4, hits give low values 1.02 | locus YER155C, strain BEM2 (second series), hits give low values 1.03 | locus YER155C, strain BEM2, hits give low values 0.993 | locus YER167W, strain BCK2, hits give low values 1.01 | locus YFR010W, strain ubp6, hits give low values 1.03 | locus YGL078C, strain dbp3, hits give low values 1.01 | locus YGL086W, strain mad1, hits give low values 0.999 | locus YGL167C, strain pmr1, hits give low values 1.03 | locus YGL173C, strain kem1, hits give low values 1.04 | locus YGL227W, strain vid30, hits give low values 1.03 | locus YGL240W, strain doc1, hits give low values 1.03 | locus YGL248W, strain PDE1, hits give low values 1.02 | locus YGL253W, strain hxk2, hits give low values 1.04 | locus YGR078C, strain PAC10, hits give low values 1.05 | locus YGR135W, strain pre9, hits give low values 1.02 | locus YGR252W, strain gcn5, hits give low values 0.994 | locus YHR013C, strain ard1, hits give low values 1.14 | locus YHR027C, strain rpn1, hits give low values 1.03 | locus YHR030C, strain SLT2, hits give low values 1.02 and 1.03 | locus YHR079C, strain IRE1 (second series), hits give low values 0.997 | locus YHR079C, strain IRE1, hits give low values 1.02 | locus YHR094C, strain hxt1, hits give low values 1.01 | locus YHR129C, strain ARP1, hits give low values 1.04 | locus YHR142W, strain chs7, hits give low values 1.01 | locus YHR200W, strain rpn10, hits give low values 1.01 | locus YIL066C, strain RNR3, hits give low values 1.01 | locus YIL073C, strain SPO22, hits give low values 1.1 | locus YIL125W, strain kgd1, hits give low values 0.995 | locus YIR030C, strain dcg1, hits give low values 0.998 | locus YJL092W, strain hpr5, hits give low values 1.03 | locus YJL095W, strain BCK1 (second series), hits give low values 1.02 | locus YJL095W, strain BCK1, hits give low values 1.04 and 1.05 | locus YJL115W, strain asf1, hits give low values 1.03 | locus YJL129C, strain trk1, hits give low values 0.953 | locus YJL134W, strain LCB3, hits give low values 1.02 | locus YJL154C, strain vps35, hits give low values 1.03 | locus YJL164C, strain tpk1, hits give low values 1 | locus YJL166W, strain qcr8, hits give low values 1.03 | locus YJL168C, strain set2, hits give low values 1 | locus YJL187C, strain SWE1 (second series), hits give low values 1 | locus YJL187C, strain SWE1, hits give low values 1.04 | locus YJR066W, strain TOR1, hits give low values 0.982 | locus YKL009W, strain mrt4, hits give low values 1.04 | locus YKL068W, hits give low values 0.999 | locus YKL085W, strain MDH1 (second series), hits give low values 0.999 | locus YKL085W, strain MDH1, hits give low values 0.999 | locus YKL160W, strain elf1, hits give low values 1.02 | locus YKL190W, strain CNB1, hits give low values 1.04 | locus YKR001C, strain vps1, hits give low values 0.934 | locus YKR026C, strain gcn3, hits give low values 1 | locus YKR091W, strain srl3, hits give low values 1.02 | locus YLL001W, strain dnm1, hits give low values 1.03 | locus YLL026W, hits give low values 1.03 | locus YLL041C, strain sdh2, hits give low values 1.02 | locus YLR027C, strain aat2, hits give low values 1.02 | locus YLR039C, strain RIC1, hits give low values 0.846 | locus YLR058C, strain SHM2, hits give low values 1 | locus YLR102C, strain apc9, hits give low values 1.01 | locus YLR113W, strain HOG1, hits give low values 0.988 | locus YLR221C, strain rsa3, hits give low values 1.01 | locus YLR258W, strain gsy2, hits give low values 1.03 | locus YLR262C, strain YPT6 (second series), hits give low values 0.91 | locus YLR268W, strain sec22, hits give low values 1.05 | locus YLR320W, strain mms22, hits give low values 1.02 | locus YLR330W, strain CHS5, hits give low values 1.01 | locus YLR342W, strain FKS1, hits give low values 1.02 | locus YLR357W, strain rsc2, hits give low values 1.02 | locus YLR370C, strain arc18, hits give low values 1.02 | locus YLR371W, strain rom2, hits give low values 1.04 | locus YLR384C, strain iki3, hits give low values 1.02 | locus YLR418C, strain cdc73, hits give low values 1.01 | locus YML016C, strain PPZ1, hits give low values 1.01 | locus YML032C, strain rad52, hits give low values 1 | locus YML120C, strain ndi1, hits give low values 1.01 | locus YML124C, strain tub3, hits give low values 1.01 | locus YMR058W, strain fet3, hits give low values 1.03 | locus YMR078C, strain ctf18, hits give low values 1.01 | locus YMR125W, strain sto1, hits give low values 1.03 | locus YMR129W, hits give low values 1.02 | locus YMR205C, strain PFK2, hits give low values 0.993 | locus YMR223W, strain ubp8, hits give low values 1.02 | locus YMR231W, strain pep5, hits give low values 1.02 | locus YMR263W, strain SAP30, hits give low values 1.03 | locus YMR307W, strain GAS1, hits give low values 1.08 | locus YNL067W, strain RPL9B, hits give low values 1.04 | locus YNL071W, strain lat1, hits give low values 1.01 | locus YNL153C, strain GIM3, hits give low values 1.04 | locus YNL183C, strain NPR1, hits give low values 0.974 | locus YNL209W, strain ssb2, hits give low values 1.03 | locus YNL233W, strain BNI4, hits give low values 0.984 | locus YNL248C, strain rpa49, hits give low values 1.05 | locus YNL250W, strain rad50, hits give low values 0.961 | locus YNL271C, strain bni1, hits give low values 1.01 | locus YNL298W, strain CLA4, hits give low values 1.01 | locus YNL307C, strain MCK1, hits give low values 0.999 | locus YNL322C, strain KRE1 (second series), hits give low values 1.01 | locus YNL322C, strain KRE1, hits give low values 1.02 | locus YNR049C, strain mso1, hits give low values 1.04 | locus YNR052C, strain pop2, hits give low values 1.03 | locus YOL012C, strain htz1 1.26 | locus YOL147C, strain pex11, hits give low values 1 | locus YOR001W, strain rrp6, hits give low values 1.04 | locus YOR061W, strain CKA2, hits give low values 1.02 | locus YOR069W, strain VPS5, hits give low values 1.01 | locus YOR070C, strain gyp1, hits give low values 1.02 | locus YOR080W, strain dia2, hits give low values 1.04 | locus YOR083W, strain WHI5, hits give low values 1.02 | locus YOR106W, strain vam3, hits give low values 1.05 | locus YOR136W, strain idh2, hits give low values 1.03 | locus YOR144C, strain elg1, hits give low values 1.01 | locus YOR184W, strain ser1, hits give low values 1.05 | locus YOR231W, strain MKK1, hits give low values 1.04 | locus YOR265W, strain rbl2, hits give low values 1.02 | locus YOR270C, strain vph1, hits give low values 1.06 | locus YOR290C, strain snf2, hits give low values 1 | locus YOR316C, strain cot1, hits give low values 0.992 | locus YPL051W, strain arl3, hits give low values 1.01 | locus YPL078C, strain atp4, hits give low values 1.03 | locus YPL106C, strain sse1, hits give low values 1.1 | locus YPL240C, strain hsp82, hits give low values 1.02 | locus YPL256C, strain CLN2, hits give low values 1.03 | locus YPR119W, strain clb2, hits give low values 1.01 | locus YPR141C, strain kar3, hits give low values 1 | locus YPR163C, strain tif3, hits give low values 0.997 | locus YPR167C, strain met16, hits give low values 1.01 | strain wtn01, hits give low values 1.01
